# Data as given in ChEMBL document CHEMBL4888484, “Replenishing the malaria drug discovery pipeline: Screening and hit evaluation of the MMV Hit Generation Library 1 (HGL1) against asexual blood stage Plasmodium falciparum ,using a nano luciferase reporter read-out” (2022).
# The campaign covered roughly 4,800 compounds. About 420 (8.8%) showed an effect of 50% or more. What follows is part of a selection rich in strong results, with near analogues and random picks from the rest.
# Test system: Plasmodium falciparum
# Assay: Confirmatory screen in NF54 nanoGlo assay, in single point, at 2uM, 72h
# Assay type: functional, Erythrocyte
# Details: timepoint 72 hour
row,SMILES,% Inhibition [%]
1,O=C(c1ccccc1)c1ccc(O)c(CN2CCCN(c3ccc(C(F)(F)F)cn3)CC2)c1O,79
2,COc1ccc(F)c(NC(=O)N(CCO)C(C)C)c1,5
3,CC(C)(C)C(=O)NCCNC(=O)c1ccccn1,8
4,COc1ccc(C(=O)CN2C=CCC=C2c2nc(-c3ccc(Cl)cc3)cs2)cc1,72
5,CC(C)Cn1c(C(F)(F)F)cnc1N,3
6,Cc1nc2ccccc2cc1OCc1ccc(F)cc1,3
7,C[C@@H](C1CC1)N(C)S(=O)(=O)Cc1cc(Cl)cc(Cl)c1,-3
8,COc1ccc(-c2cc(-c3ccccc3)nc(N3CCC(C)CC3)n2)cc1,50
9,COc1ccc(C2=CN(CC(=O)c3ccc(Cl)cc3)C3=CCCCCN23)cc1,47
10,CCCOc1cccc2c(NC3CCN(CCOC)CC3)ccnc12,22
11,Cc1nn(-c2ncccn2)c2c1[C@@H](c1ccccc1)CC(=O)N2,-16
12,CC1CCC(C)(NC(=O)Nc2ccn(C(C)C)n2)CC1 (stereo not given),-11
13,O=C1CCc2[nH]c(=O)n(C3CCCCC3)c(=O)c21,4
14,COC(=O)[C@@H](NC(=O)NC1CCCCC1)C(C)(C)C,-2
15,CCOc1ccc(Nc2c3ccccc3nc3ccccc23)cc1,86
16,CC[C@H](C)[C@H](NC(=O)c1ccc(Br)c(F)c1)C(=O)O,-8
17,COc1c2c(cc3c1[C@@H](C#CCOc1ccccc1)[N+](C)(C)CC3)OCO2,75
18,CNc1nc(NCCc2ccccc2)nc2ccccc12,80
19,O=C(Nc1ccc(-n2cncn2)cn1)c1cscn1,-18
20,CCOc1ccccc1NC(=O)Cc1c(C)nc2nc(-c3cccnc3)nn2c1C,0

row,SMILES,% Inhibition [%]
1,COc1ccccc1-n1c(=O)n(C2CCCC2)c(=O)c2c1ncn2Cc1ccccc1Cl,37
2,Cc1c(C(=O)N2CCCCC2)cccc1N1CCNC1=O,-15
3,Cc1ccc(C(=O)N2CCCC23CCC3)nn1,-11
4,COC(=O)[C@]1(C)CN(C(=O)NCc2cc(C#N)ccc2F)C[C@H]1C,7
5,CN(C)Cc1ccc(O)c(CCc2ccccc2)n1,29
6,Fc1cccc(F)c1CNC[C@@H]1NCCc2ccccc21,-5
7,Cn1cc(C(C(=O)O[C@@H]2C[C@@H]3CC[C@@]2(C)C3(C)C)c2cn(C)c3ccccc23)c2ccccc21,0
8,CC(C)(C)NC(=O)CNC(=O)c1cccc(F)c1,-13
9,CCN(CC)CC(O)COc1c(Br)cc(C(C)(C)c2cc(Br)c(OCC(O)CN(CC)CC)c(Br)c2)cc1Br (stereo not given),99
10,CN(c1nc2c(cnn2C)c(=O)[nH]1)C1CCCC1c1ccc(C(F)(F)F)cc1 (stereo not given),6
11,Cc1cc(C)c(S(=O)(=O)N2CCC(C)(C(=O)NCc3ccc4c(c3)OCO4)CC2)cc1C,3
12,CC(=O)Nn1ccc2nc(N3CCOCC3)ncc2c1=O,-7
13,CNC(=O)[C@@H]1C[C@H](NCc2cc(OC)c(OC)c(OC)c2)CN1CC(c1ccccc1)c1ccccc1,63
14,CCN1c2cc(C(=O)NCc3ccncc3)ccc2C(=O)N2CCCC[C@H]21,-2
15,COc1ccc(-n2nc(C)c(Cc3ccc(Cl)cc3)c2O)cc1,0
16,COc1ccc2c(c1)OC13CCN(C)CC1C2C(C(=O)c1ccccc1OC)C(=O)N3 (stereo not given),57
17,Cc1ccc(S(=O)(=O)N2CCN(S(C)(=O)=O)C2)cc1,0
18,CCCCN1C(=O)[C@H]2[C@H]([C@H](O)c3ccc(Cl)cc3)N[C@@]3(C(=O)Nc4ccccc43)[C@H]2C1=O,25
19,Cc1ccc2nc(-c3cccc(NC(=O)c4ccc5c(c4)OCO5)c3)oc2c1,-12
20,COc1cccc(NC(=O)Cn2c(C)ccc(NS(=O)(=O)c3ccc(C)cc3)c2=O)c1,63

row,SMILES,% Inhibition [%]
1,Cc1ccc(S(=O)(=O)N2CC[C@H](CC(=O)NCc3ccccc3)C2)cc1C,-16
2,Fc1ccccc1N1CCN(C2CCN(Cc3c[nH]c4ccccc34)CC2)CC1,4
3,O=C(O)c1csc(-c2csc(CCN3C(=O)c4ccccc4C3=O)n2)n1,3
4,COc1ccc(-c2cc3ncc(C(=O)c4cc(Cl)ccc4O)cn3n2)cc1,72
5,CC(C)c1nc(O)cc(CN2CCCCC2)n1,-8
6,COc1cccc(CNC(C)(C)C)c1OCC(=O)NC(C)(C)C,-5
7,Cc1cccc(Cc2c(C)nn(-c3nc(C)cc(C)n3)c2O)c1,-18
8,Cc1ccc(-c2cc(C(=O)Nc3nnc(C(C)C)s3)no2)cc1F,39
9,COc1cccc(-c2cc(C(=O)N3CCCN(C(=O)c4cc(-c5cccc(OC)c5)nc5ccccc45)CC3)c3ccccc3n2)c1,-1
10,O=C(Nc1ccc(C(F)(F)F)cc1)N1CCN(CC(O)C2CCCO2)CC1 (stereo not given),4
11,Cc1cc(NC(=O)c2cccc(S(=O)(=O)NC3CC3)c2)no1,-8
12,O=c1cc2c(nn1Cc1cccc(Cl)c1)-c1ccccc1CC2,-6
13,COc1cccc(CNCCCN2CCOCC2)c1OCc1ccc(Cl)cc1Cl,-1
14,Cc1ccc(C(=O)Nc2noc(-c3ccc(C)cc3)c2-c2ccccc2Cl)cc1,-11
15,O=C(Nc1sc2c(c1C(=O)O)CCC2)c1ccsc1,-3
16,CN(C)c1c(F)c(F)c2cc3c(C(C)(C)C)nn(C)c3nc2c1F,3
17,CS(=O)(=O)N1CC[C@H](CC(=O)N2CCN(c3ccc(F)cc3)CC2)C1,-14
18,COc1ccc(-[n+]2c(-c3ccccc3)cn3c2CCC3)cc1,77
19,COCCc1cc(NC(=O)Nc2sc(-c3ccccc3)nc2C)n(C)n1,14
20,O=C(NCC1CC1)c1cn[nH]c1-c1ccccc1,-1
